Screening results: PubChem BioAssay, National Center for Advancing Translational Sciences (NCATS)
Sampled rows, rich in hits. Any-hit rate of the full collection: about 11%.
PNC inhibitor – High Content Assay for Compounds that inhibit the Assembly of the Perinucleolar Compartment. PC3M PTB-GFP, PNC prevalence imaging, 16 h; active compounds read low. activity change (PNC), negative = inhibition, % at 10 µM. AID 2417, 2010. hit rate 3.1% among 140,000;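 active = readout at or below -70, meaning at least 70% loss of cells showing the perinucleolar compartment, a nuclear body marking cancer cells; inconclusive = readout between -30 and a set limit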
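PC3M cells stably expressing PTB-GFP, 750–1000 cells/well, treated 16 h at 37 °C with compound (23 nl of library stock), in duplicate. After paraformaldehyde fixation and Hoechst stain, imaged at 20x; PNC prevalence scored by image analysis.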
ALDH1A1 inh – qHTS Assay for Inhibitors of Aldehyde Dehydrogenase 1 (ALDH1A1); AID 1030, 2008; Aldehyde dehydrogenase 1A1 (Homo sapiens), P00352; hit rate 7.3% among 220,000; Purified ALDH1A1, NADH fluorescence, propionaldehyde substrate; Potency, µM (top dose mostly 75.3 µM), actives largely listed as inhibitors; active = well fitted inhibition curve with a large enough effect, not every such curve was filed as active; inconclusive = small, poorly fitted or top-dose-only effect, or another doubt; inactive = no such curve, though single readings can be large or run the other way
Target sequence (P00352 whole entry, looked up): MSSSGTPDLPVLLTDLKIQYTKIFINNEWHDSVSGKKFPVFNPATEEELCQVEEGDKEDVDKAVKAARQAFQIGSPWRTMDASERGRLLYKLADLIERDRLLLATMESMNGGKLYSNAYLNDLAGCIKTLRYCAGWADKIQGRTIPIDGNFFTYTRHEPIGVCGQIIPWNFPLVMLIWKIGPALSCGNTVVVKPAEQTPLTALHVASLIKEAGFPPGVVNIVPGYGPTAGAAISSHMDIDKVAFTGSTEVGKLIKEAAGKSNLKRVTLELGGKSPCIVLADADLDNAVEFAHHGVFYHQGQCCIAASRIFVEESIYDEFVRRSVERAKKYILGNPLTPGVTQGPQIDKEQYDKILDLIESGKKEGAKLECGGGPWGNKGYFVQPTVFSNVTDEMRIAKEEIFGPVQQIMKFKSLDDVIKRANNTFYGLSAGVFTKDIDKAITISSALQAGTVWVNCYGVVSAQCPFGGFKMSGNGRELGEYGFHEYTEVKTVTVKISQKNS
HPGD inh – qHTS Assay for Inhibitors of HPGD (15-Hydroxyprostaglandin Dehydrogenase). 15-hydroxyprostaglandin dehydrogenase [NAD(+)] (Homo sapiens), P15428. purified HPGD, NADH fluorescence kinetic, PGE2 substrate. Potency, µM, most hits filed as inhibitors. hit rate 4.3% among 150,000. AID 894, 2007; active = well fitted inhibition curve with a large enough effect, not every such curve was filed as active; inconclusive = small, poorly fitted or top-dose-only effect, or another doubt; inactive = no such curve, though single readings can be large or run the other way
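NADH formation kinetics: reaction with 30 uM PGE2 and 1 mM NAD+ (final), 20 nM enzyme, Tris-HCl pH 8 with Tween 20, after 15 min compound preincubation at room temperature. Fluorescence change, last versus first of five reads.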
IMPase inh – qHTS Assay for Identifying the Cell-Membrane Permeable IMPase Inhibitors; Inositol monophosphatase 1 (Rattus norvegicus), P97697; CHO-M1 cells, IP1 accumulation, HTRF TR-FRET ratio; inhibition (IP1 accumulation), % at 46.1 µM; 120,000 tested, under 10 active; active = well fitted curve in the direction sought with a large enough effect in the signal ratio, not every such curve was filed as active; inconclusive = small, poorly fitted or top-dose-only effect, or a change in a side signal; inactive = no such curve, though single readings can be large or run the other way; the % refers to the signal ratio;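 also: cells stimulated with carbachol in lithium chloride buffer; higher means more IMPase inhibition seen as more IP1 and lower FRET ratio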
Target sequence (P97697 whole entry, looked up): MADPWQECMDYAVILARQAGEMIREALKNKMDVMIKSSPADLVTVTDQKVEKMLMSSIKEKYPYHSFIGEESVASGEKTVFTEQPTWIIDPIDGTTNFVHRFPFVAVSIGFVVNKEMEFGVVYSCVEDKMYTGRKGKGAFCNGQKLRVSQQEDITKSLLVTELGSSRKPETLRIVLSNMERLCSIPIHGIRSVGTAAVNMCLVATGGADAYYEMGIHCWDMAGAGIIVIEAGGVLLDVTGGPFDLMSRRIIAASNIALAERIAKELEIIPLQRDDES
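Measured: the HTRF emission ratio (665/620 nm) plus the 620 nm donor channel, each fitted to the Hill equation to give AC50. Cells were CHO-M1 given compounds up to 46 uM and a 30 min carbachol stimulation at 37C.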
NPSR antag – qHTS Assay for Antagonists of the Neuropeptide S Receptor: cAMP Signal Transduction. hit rate 1% among 220,000. AID 1461, 2008. CHO-NPSR cells, cAMP TR-FRET, antagonist mode. Potency, µM (titrated, usually from 38.3 µM), most hits filed as inhibitors; also: nearly all actives have a fitted effect of over 50% in size
IMPase Li cell – qHTS Assay for Identifying the Cell-Membrane Permeable IMPase Inhibitors: Potentiation with Lithium. CHO-M1 cells, IP1 TR-FRET (IP-One), carbachol + lithium. Potency, µM (series often up to 59.4 µM), most hits filed as inhibitors. hit rate 0.35% among 210,000. AID 1457, 2008;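 also: IP1 builds up when IMPase is blocked and the TR-FRET signal falls; nearly all actives have a fitted effect of over 50% in size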
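Steps: plate 2000 CHO-M1 cells per well and culture 16–30 h; add compound and lithium; incubate 30 min, 37C; add d2-IP1 tracer and Eu cryptate anti-IP1 antibody in lysis buffer; read after 10 min at room temperature.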
A number is an active result; [ ] = dose if it differs, or a comment. Unless noted, calls follow the shape of the dose curve; as a rule, active = well fitted curve in the direction sought with a large enough effect; inconclusive = small, poorly fitted or top-dose-only effect, or another doubt; inactive = no such curve, though single readings can be large; an effect the other way counts as inactive or inconclusive.

How did O=C(NCc1ccccn1)c1ccc(Cl)cc1Cl do in these assays?
PNC inhibitor: inconclusive; ALDH1A1 inh: inactive; HPGD inh: 20µM; IMPase inh: inactive; NPSR antag: inactive; IMPase Li cell: inactive

Results for CC(OC(=O)c1nsc(Cl)c1Cl)C(=O)NCc1ccc2c(c1)OCO2 (centres undefined) ?
PNC inhibitor: inactive; ALDH1A1 inh: inconclusive; HPGD inh: inconclusive; IMPase inh: inactive; NPSR antag: inactive; IMPase Li cell: inactive

What do the screens show for `CCC(=O)c1ccc(OCC(O)Cn2nnc3ccccc32)cc1` (centres undefined)?
ALDH1A1 inh: inactive; NPSR antag: inactive; IMPase Li cell: inactive

What do the screens show for `Cc1ccc(S(=O)(=O)Nc2cccnc2Oc2ccc(Cl)cc2)cc1`?
ALDH1A1 inh: 0.02µM; NPSR antag: inactive

What do the screens show for `Cc1nc2ccccc2c(=O)n1CCCN1CCOCC1`?
NPSR antag: inactive

What do the screens show for `CCN1C=C(Cc2cccs2)C2=C(C1)C(c1cccs1)C(C#N)=C(N)O2` (centres undefined)?
PNC inhibitor: inactive; ALDH1A1 inh: 20µM; HPGD inh: inactive; IMPase inh: inactive; NPSR antag: inactive; IMPase Li cell: inactive

Results for CC(C)(C)c1nnc2sc(SCC(=O)c3ccccc3)nn2c1=O ?
PNC inhibitor: inactive; ALDH1A1 inh: inconclusive; HPGD inh: inactive; IMPase inh: inactive; NPSR antag: inactive; IMPase Li cell: inactive

Results for O=C(CSc1nnc(-c2ccncc2)o1)c1ccc2c(c1)OCCO2 ?
ALDH1A1 inh: 0.794µM; NPSR antag: inactive; IMPase Li cell: inconclusive

What do the screens show for `CC(C)(C)NC(=O)NC(=O)CN1CCCCCCC1`?
ALDH1A1 inh: inconclusive; NPSR antag: inactive; IMPase Li cell: inactive

What do the screens show for `COc1cc(CNc2ccc(O)cc2)cc(Br)c1OCc1ccccc1F`?
PNC inhibitor: inactive; ALDH1A1 inh: 22µM; HPGD inh: inactive; IMPase inh: inactive; NPSR antag: inactive; IMPase Li cell: inactive

Results for CCOC(=O)c1cc(-c2ccccc2)n(CC(=O)O)c1C ?
PNC inhibitor: inactive; ALDH1A1 inh: inconclusive; HPGD inh: 25µM; IMPase inh: inactive; NPSR antag: inactive; IMPase Li cell: inactive

What do the screens show for `CCn1c2ccccc2c2cc(CN3CCN(Cc4cc(OC)c(O)c(OC)c4)CC3)ccc21`?
IMPase inh: inactive

How did Cc1ccc(-n2nc3c(n2)/C(=N/O)CC/C3=N\O)cc1 do in these assays?
PNC inhibitor: -100.0; ALDH1A1 inh: inactive; HPGD inh: inactive; IMPase inh: inactive; NPSR antag: inactive; IMPase Li cell: inactive

What do the screens show for `CC1CCCCN1S(=O)(=O)c1ccc(NC(=O)c2cccc(-n3cnnn3)c2)cc1` (centres undefined)?
PNC inhibitor: inactive; ALDH1A1 inh: 25.1µM; HPGD inh: 22.4µM; IMPase inh: inactive; NPSR antag: inactive[7.67 µM]; IMPase Li cell: inactive

What do the screens show for `CN1CCc2c(sc(N)c2C(N)=O)C1`?
PNC inhibitor: inactive; ALDH1A1 inh: inconclusive; HPGD inh: inconclusive; IMPase inh: inactive; NPSR antag: inactive; IMPase Li cell: inactive

Results for CCOc1cccc(-c2nnc3sc(-c4ccc(C)cc4)nn23)c1 ?
PNC inhibitor: inactive; ALDH1A1 inh: inactive; HPGD inh: inactive; IMPase inh: inactive; NPSR antag: inactive; IMPase Li cell: inactive

What do the screens show for `N#CCC(=O)Nc1ccc(C(=O)OCC(=O)Nc2ccccc2-c2ccccc2)cc1`?
ALDH1A1 inh: inconclusive; NPSR antag: inactive; IMPase Li cell: inactive

What do the screens show for `Cn1c(SCC(=O)OCc2ccccc2)nnc1-c1ccco1`?
PNC inhibitor: inconclusive; ALDH1A1 inh: inconclusive; HPGD inh: inactive; IMPase inh: inactive; NPSR antag: inactive; IMPase Li cell: inactive

Results for CCc1ccc(S(=O)(=O)NC(=S)NC2CCCCC2)cc1 ?
ALDH1A1 inh: 25µM; NPSR antag: inactive

What do the screens show for `O=C(CSc1nnc(-c2ccccc2Br)o1)N1CCN(C(=O)c2ccco2)CC1`?
PNC inhibitor: inactive; ALDH1A1 inh: 8.91µM; HPGD inh: 28.2µM; IMPase inh: inactive; NPSR antag: inactive; IMPase Li cell: inactive

How did COC(=O)c1c(-c2ccc(F)cc2)noc1N do in these assays?
PNC inhibitor: -89; ALDH1A1 inh: inactive; HPGD inh: inactive; IMPase inh: inactive; NPSR antag: inactive; IMPase Li cell: inactive

Results for CC(C)(C)c1nnc2sc(SC/C(O)=C(\C#N)c3nc4ccccc4[nH]3)nn2c1=O ?
PNC inhibitor: -95; ALDH1A1 inh: inconclusive; HPGD inh: 20µM; IMPase inh: inactive; NPSR antag: inconclusive; IMPase Li cell: 13µM

How did CC1(C)CC(=O)C(c2c[nH]c3ccccc23)C(=O)C1 do in these assays?
ALDH1A1 inh: 20µM; NPSR antag: inactive; IMPase Li cell: inactive

How did COc1ccccc1C(CCN(Cc1cccs1)C(C)=O)c1ccco1 (centres undefined) do in these assays?
PNC inhibitor: inactive; ALDH1A1 inh: 8.9µM; IMPase inh: inactive; NPSR antag: inconclusive

What do the screens show for `O=C(Nc1ccc(S(=O)(=O)N2CCOCC2)cc1)c1ccc2c(c1)OCO2`?
NPSR antag: inactive

Results for CN(C)S(=O)(=O)c1cc(NC(=O)CSc2nn(-c3ccc(Cl)cc3)c(=S)s2)ccc1Cl ?
PNC inhibitor: inactive; ALDH1A1 inh: inconclusive; HPGD inh: inactive; NPSR antag: inactive; IMPase Li cell: inactive

What do the screens show for `COc1ccc(Cc2nnc(SCc3c(C)noc3C)n2C2CCCCC2)cc1OC`?
PNC inhibitor: inactive; ALDH1A1 inh: inactive; HPGD inh: inactive; IMPase inh: inactive; NPSR antag: inactive; IMPase Li cell: inactive

How did Cc1ccc(C(=O)N2CCc3ccccc32)cc1 do in these assays?
PNC inhibitor: inconclusive; ALDH1A1 inh: inactive; HPGD inh: inconclusive; IMPase inh: inactive; NPSR antag: inactive; IMPase Li cell: inactive

Results for O=C1c2ccccc2C(=O)c2c(O)c(O)cc(O)c21 ?
ALDH1A1 inh: inconclusive; HPGD inh: 25.1µM; IMPase inh: inactive; IMPase Li cell: inactive

Results for Cc1ccc(-c2nnc(SCC(=O)N3c4ccccc4NC(=O)C3(C)C)n2N)cc1 ?
PNC inhibitor: inactive; ALDH1A1 inh: inactive; HPGD inh: inactive; IMPase inh: inactive; NPSR antag: inactive; IMPase Li cell: inactive
